Rows were chosen to be rich in hits. Some 8.8% of all compounds tested hit in one or more screens of this group.
HTT aggregate: mutant huntingtin aggregation inhibition. 220,000 tested, 1.1% active. AID 1688. Potency, µM (top dose mostly 46.1 µM), most hits filed as inhibitors. PC12 HttQ103-GFP aggregates, Acumen cytometry, 40 h; active = well fitted curve in the direction sought with a large enough effect; inconclusive = small, poorly fitted or top-dose-only effect, or another doubt; inactive = no such curve, though single readings can be large; an effect the other way counts as inactive or inconclusive; also: nearly all actives have a fitted effect of over 60% in size
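Multiplexed with ATP-based cell death, this channel scores GFP aggregates in PC12 cells expressing inducible HTTex1-Q103-GFP. Induction used 100 nM tebufenozide; compounds were tested in concentration series.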
HPGD block: HPGD (human) dehydrogenase inhibition. P15428. purified HPGD, NADH fluorescence kinetic, PGE2 substrate. Potency, µM, usual class: inhibitors. 150,000 tested, 4.3% active. AID 894
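NADH formation kinetics: reaction with 30 uM PGE2 and 1 mM NAD+ (final), 20 nM enzyme, Tris-HCl pH 8 with Tween 20, after 15 min compound preincubation at room temperature. Fluorescence change, last versus first of five reads.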
HTT ATP protect: cytoprotection in Huntington HTT-Q103 PC12 cell model | PC12 HTT-Q103 induced, cytoprotection, ATP luminescence, 40 h | Potency, µM (doses to about 56.4 µM), actives largely listed as activators | 230,000 tested, 0.14% active; active = well fitted curve in the direction sought with a large enough effect; inconclusive = small, poorly fitted or top-dose-only effect, or another doubt; inactive = no such curve, though single readings can be large; an effect the other way counts as inactive or inconclusive; also: nearly all actives have a fitted effect of over 45% in size
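Compounds added alongside 100 nM tebufenozide, which induces toxic Q103 huntingtin exon 1-GFP in stable PC12 cells; surviving cells quantified by luminescent ATP measurement. Medium: phenol red-free DMEM, 5% equine and 5% calf serum.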
Lamin A splicing: modulators of lamin A splicing; 200,000 tested, 0.01% active; HeLa LMNA splicing GFP/RFP minigene ratio, 48 h; Potency, µM (titrated, usually from 46.1 µM), hits mostly inhibitors; active = well fitted inhibition curve with a large enough effect in the signal ratio, with a control signal flat, not every such curve was filed as active; inconclusive = small, poorly fitted or top-dose-only effect, or effect the other way, or a change in a side signal; the % refers to the signal ratio
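S3 HeLa cells stably expressing lamin A-EGFP splicing minigene plus DsRed2, 600 cells/well, 48 h compound exposure at 37C. Laser-scanning cytometry; analysed as GFP (500-530 nm)/RFP (575-640 nm) total intensity ratio; 0.5% DMSO vehicle.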
ALDH1A1 block: blocks purified human ALDH1A1 activity; AID 1030; 220,000 tested, 7.3% active; P00352; Potency, µM (highest dose often 75.3 µM), most hits filed as inhibitors; Purified ALDH1A1, NADH fluorescence, propionaldehyde substrate
Target sequence (P00352 whole entry, looked up): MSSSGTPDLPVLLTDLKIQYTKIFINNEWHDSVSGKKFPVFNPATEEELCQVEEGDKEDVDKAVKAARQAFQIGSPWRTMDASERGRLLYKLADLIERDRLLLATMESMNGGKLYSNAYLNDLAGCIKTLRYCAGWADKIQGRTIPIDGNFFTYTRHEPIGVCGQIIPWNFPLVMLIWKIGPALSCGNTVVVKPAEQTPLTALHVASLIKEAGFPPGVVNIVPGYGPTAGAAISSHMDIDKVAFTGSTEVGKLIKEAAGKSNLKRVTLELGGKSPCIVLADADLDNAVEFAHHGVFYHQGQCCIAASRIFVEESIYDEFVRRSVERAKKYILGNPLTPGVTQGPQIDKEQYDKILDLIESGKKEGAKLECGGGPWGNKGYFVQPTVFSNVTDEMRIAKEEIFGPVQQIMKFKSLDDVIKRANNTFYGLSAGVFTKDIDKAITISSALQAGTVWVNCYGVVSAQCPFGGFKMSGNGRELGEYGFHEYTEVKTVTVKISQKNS
Numbers stand for hits; n = inactive; u = inconclusive; x = not tested or not shown; [ ] = dose if it differs, or a comment. Unless noted, calls follow the shape of the dose curve; as a rule, active = well fitted inhibition curve with a large enough effect (not every such curve was filed as active); inconclusive = small, poorly fitted or top-dose-only effect, or another doubt; inactive = no such curve, though single readings can be large or run the other way.

SMILES	HTT aggregate	HPGD block	HTT ATP protect	Lamin A splicing	ALDH1A1 block
c1ccc2c(c1)CCN2CCN1CCc2ccccc21	n	n	n	n	39.8µM
COc1ccc(C(=O)NCC(=O)Nc2cccc(S(=O)(=O)NCc3ccco3)c2)cc1OC	n	x	n[10 µM]	n	20µM
O=C(C[n+]1ccc(C(=O)NCc2ccccc2)cc1)c1ccc2c(c1)OCCO2	n	x	n	x	3.55µM
O=C(CC(SCc1ccco1)c1ccc(O)cc1)c1cccs1 (configuration not stated)	n	n	n	n	13µM
COc1ccc(OCc2n[nH]c(=S)o2)cc1	n	u	n	n	10µM
CC(=O)n1cc([C@@H]2C=C(C(=O)Nc3ccccc3)O[C@H](OCCCCO)C2)c2ccccc21	n[9.22 µM]	x	n[10 µM]	x	13µM
Cc1ccc(CN2CCN(C(=O)c3ccncc3)CC2)cc1	n[9.22 µM]	x	n[10 µM]	n	u
Cc1ccc2oc(-c3cccc(NC(=O)/C=C/c4cccc([N+](=O)[O-])c4)c3C)nc2c1	n	n	x	n	u
CCOc1ccc(NC(=O)c2cc(C)nc3c2c(C)nn3-c2cccc(F)c2)cc1	x	x	x	n	x
O=c1c2c(-c3cccs3)csc2ncn1-c1ccccc1	n	n	n[1.9 µM]	n	u
CCOC(=O)c1c(S(=O)(=O)N2CCC(C(=O)Nc3ccc(F)cc3F)CC2)c(C)n(C)c1C	x	x	x	n	x
CCN(CC)C(=O)c1sc(NC(=O)Cc2cccs2)c(C#N)c1C	n	n	n[10 µM]	n	n
O=S(=O)(Nc1nc2ccccc2s1)c1cnc(Cl)c(Br)c1	n[9.22 µM]	x	n[10 µM]	x	20µM
O=C(Nc1cccc(OC(F)(F)F)c1)c1ccc(Br)o1	u	25.1µM	n	u	22.4µM
COc1cccc(C(=O)NC(=S)Nn2cnnc2)c1OC	n	x	n	n	7.94µM
COc1ccc(C2=Nc3ccccc3OC2)cc1	n	n	n	u	22µM
CC1(CC(=O)Nc2ccccc2)NC(=S)N(c2ccccc2)N1 (configuration not stated)	n	x	n[10 µM]	n	11µM
O=[N+]([O-])c1ccc(N2CCCCC2)cc1	n[9.22 µM]	x	n[10 µM]	x	x
COc1cccc(CC2(CO)CCCN(Cc3ccc(CO)o3)C2)c1 (configuration not stated)	n	x	n	x	n
COc1ccc(Cl)cc1NC(=S)NCCc1ccc(S(N)(=O)=O)cc1	n	x	n	x	6.31µM
CC1=C(n2nnc3ccccc32)C(c2ccccc2)C(C#N)=C(N)O1 (configuration not stated)	n	u	n	n	13µM
COc1ccc(NC(=O)N2CCCC3(CCN(S(=O)(=O)c4ccccc4)CC3)C2)cc1	x	n	n	x	14µM
O=C(NCc1ccco1)c1ccc(N2CCCCC2)c([N+](=O)[O-])c1	n	32µM	x	u	u
COc1ccc(-c2nc(-c3ccccc3)oc2NC(C)C)cc1	x	n	n	x	n
COc1cccc(CNC(=O)CN2C(=O)CSc3c2c(C)nn3-c2ccccc2)c1OC	x	x	x	n	x
SMILES	HTT aggregate	HPGD block	HTT ATP protect	Lamin A splicing	ALDH1A1 block
COc1ccccc1NS(=O)(=O)c1cccc(NC(=O)c2ccc3ccccc3n2)c1	n	n	n[10 µM]	u	n
Cc1ccc(-c2c(C(=O)N3CCOCC3)oc(=O)c3ccccc23)cc1	n	n	n	n	1.6µM
O=C(/C=C/c1ccco1)N1CCCC(c2ccccc2)C1 (configuration not stated)	n[9.22 µM]	x	n[10 µM]	u	10µM
CCOC(=O)C(CC)Sc1nnc2[nH]c(=O)cc(C)n12 (configuration not stated)	x	x	x	n	x
CN(Cc1ccccc1)S(=O)(=O)c1ccc(NC(=S)NC(=O)C2CCCC2)cc1	n	n	n	u	u
CC(C)=NOC[C@@H](O)[C@@H]1O[C@@H]2OC(C)(C)O[C@@H]2[C@H]1O	x	x	n[10 µM]	x	n[13.5 µM]
O=C(NCc1ccccc1)C12CN(Cc3ccccc3)CC1C(c1ccc([N+](=O)[O-])cc1)=NO2 (configuration not stated)	n	n	n	n	u
O=C(C[n+]1cn(C(F)F)c2ccccc21)c1ccc(OC(F)F)cc1	u	x	n[10 µM]	u	9.5µM
C=CCNC(=S)NNc1nc2c(c(=O)[nH]1)C1(CCCC1)Cc1ccccc1-2	n	u	n[10 µM]	n	3.5µM
O=C1N/C(=C/c2cccn2-c2ccc(F)cc2)C(=O)N1Cc1ccccc1	n	n	n	n	16µM
Oc1c(N=Nc2ccccn2)ccc2ccccc12	3.2µM	n	n	u	n
COC(=O)Cc1[nH]nc2c1C1(C(=O)N(Cc3ccccc3)c3ccccc31)C(C#N)=C(N)O2 (configuration not stated)	n	n	n	n	20µM
CCOC(=O)c1cc(-c2ccccc2)sc1N	n	11µM	n[10 µM]	n	11µM
